# Data taken from PubChem BioAssay AID504465 (National Center for Advancing Translational Sciences (NCATS), 2011).
# About 210 (10%) of roughly 2,100 compounds were called active. About 53% were inconclusive and are not listed. Calls come from the whole dose curve; as a rule, active = well fitted inhibition curve with a large enough effect; inconclusive = small, poorly fitted or top-dose-only effect, or effect the other way; inactive = no such curve, though single readings can be large or run the other way. This is one part of the list. A call without a number means that no potency is given here.
# Assay: IN Cell qHTS Assay for Inhibitors of the mTORC1 Signaling Pathway in MEF (Tsc2-/-, p53-/-) Cells: Sytravon; note: nearly all actives have a fitted effect of over 60% in size
# Details: phospho-rpS6 immunofluorescence, 24 h; series mostly up to 38.3 µM
# Excerpt: NIH Molecular Libraries Probe Production Centers Network [MLPCN] NIH Chemical Genomics Center [NCGC] MLPCN Grant: NS059428-01 Assay Submitter (PI): Blenis, John; Hoffman, Greg; Harvard University NCGC Assay Overview: Thee mammalian target of rapamycin (mTOR) is an intracellular serine/threonine kinase Aberrant regulation of mTOR signaling plays a causative role in a number of human diseases, including cancer, benign tumors such as lymphangioleiomyomatosis (LAM) and Tuberous Sclerosis Complex (TSC), and metabolic diseases such as diabetes and obesity. This project aims to identify inhibitors of ribosomal protein S6 (rpS6) phosphorylation. The phosphorylation of rpS6 is a key event downstream of mTOR activation. The assay uses a phospho-specific antibody of phospho-rpS6 to detect inhibitors of mTOR activation. Mutations in the Tsc1 and Tsc2 genes are the underlying genetic lesions responsible for TSC, causing constitutive activation of the mTORC1 pathway and leading to profound effects on cell metabolism. Aberrant metabolism in cancer has recently received significant attention as a target to develop therapeutic agents in the treatment of cancer1. As Tsc2-/- cells have lost the ability to respond to energy and growth factor deprivation, these cells are unable to properly down regulate cellular biosynthetic processes in response to metabolic stress, and are thus extremely sensitive to glucose deprivation-induced death.2 A central goal of this project is to explore the unique cell survival and metabolic properties of cells with Tsc1 or Tsc2 by screening for compounds that selectively target the Tsc2-/- MEFs by screening both Tsc2-/- and WT MEF cell lines. We hope to better understand these aspects of TSC physiology in order to exploit them for therapeutic benefit.
# NCGC IN Cell Assay Protocol: For quantitative high throughput analysis of mTORC1 signaling, we developed a cell-based assay for immuno-fluorescence based detection of rpS6 phosphorylation on the Acumen Explorer that will be used a platform for the primary small molecule screen. Mouse embryonic fibroblasts (MEFs) are cultured in 1536-well plates using DMEM + 10% FBS. Twenty-four hrs after plating, test compounds (solubilized in DMSO) are delivered and incubated with the cells for 24 hrs at 37 degree Celsius. Following the incubation, media with compound is aspirated and the cells are fixed in 4% paraformaldehyde (PFA) containing PBS + 0.2% TX-100. Next, PFA is aspirated, cells are washed two times with PBS plus 0.2% TX-100 and the cells are blocked for 1 hr at room temperature (blocking buffer: LiCOR Blocking Buffer plus 0.2% TX-100). This is followed by aspiration and staining with Alexa-488 conjugated-phospho-rpS6 Ser235/236 antibody for 2 hours at room temperature (Cell Signaling Technology # 4803, 1:50 dilution in blocking buffer). Cells are washed two times with PBS plus 0.2% TX-100, and stained with 10 uM propidium iodide (PI) for 20-25 minutes for cell number measurement (1:500 dilution of Hoescht staining is also added for IN Cell imaging). Active wells which are selected (based on Acumen results) are imaged on the IN Cell 1000 (GE Healthcare) using the D360/40X and HQ480/40X excitation filters for the Hoechst and Alexa-488 cytoplasmic stains, respectively. The fluorescence emission filters used were HQ460/40M and HQ535/50M for the Hoechst and Alexa-488 cytoplasmic stains, respectively. The normalized phospho-S6 staining is calculated as the ratio of […] for the single concentration rapamycin control (7.5 nM) and DMSO columns. […] Inhibition of the pathway is defined based on the normalized phospho-S6 intensity in rapamycin treated cells. Each treatment is reported as the % positive cells in the well, where thresholds are defined by selecting wells with the highest and lowest signal and differentiating between the % non-active and % active populations. […]
# Potency is the fitted concentration of half-maximal effect.
row,Structure (SMILES),Potency
1,Cc1ccc(-c2csc(-c3cc4c([nH]c3=O)CC(c3ccccc3)CC4=O)n2)cc1 (stereo unspecified),inactive
2,CCOC(=O)c1c(C)[nH]c(CCC(=O)NCCCN2CCN(c3cc(C)ccc3C)CC2)c1C,11.7 µM (active)
3,CCOc1ccc(CNC(=O)C2CCN(S(=O)(=O)c3ccc4c(ccn4C)c3)CC2)cc1,inactive
4,O=C(Cn1cc(SCc2ccccc2)c2ccccc21)N1CCCCC1,inactive
5,COC(=O)c1cc(C)nc2c1c(=O)nc(SCc1ccccc1Cl)n2C1CC1,inactive
6,CCCN1C(=O)c2[nH]nc(-c3ccccc3O)c2C1c1cccc(OCc2ccccc2)c1 (stereo unspecified),inactive
7,CCOC(=O)c1c(NC(=O)c2ccc(S(=O)(=O)N3CCCC(C)C3)cc2)sc2c1CCN(C(C)C)C2 (stereo unspecified),inactive
8,COc1ccc(C2C(=O)N(C3CCCCCC3)CC(=O)N2CCc2ccccc2)cc1 (stereo unspecified),inactive
9,COc1ccccc1CNC(=O)c1ccc2c(c1)CCN2S(=O)(=O)c1ccccc1,inactive
10,COc1ccc(CC(=O)Nc2sc3c(c2C(=O)Nc2ccccc2)CCCCC3)cc1,9.27 µM (active)
11,CCCCc1ccc(NC(=O)c2ccc3c(c2)CCN3S(=O)(=O)c2ccccc2)cc1,inactive
12,CCOc1ccccc1CC1C(=O)Nc2ccc(Br)cc21 (stereo unspecified),inactive
13,Cc1ccc(-c2nc3ncccc3o2)cc1NC(=O)COc1ccc(C(C)C)cc1,inactive
14,CCOC(=O)c1cnc2c(Cl)cc(Cl)cc2c1Nc1cc(C(=O)O)ccc1C,inactive
15,COc1ccccc1C(=O)Nc1ccc2nc(N3CCC(C)CC3)cc(C)c2c1,inactive
16,CC1=Nc2cc(C(=O)NC(C)C)ccc2Sc2ccc(C)cc21,inactive
17,CCC1CCc2nc3sc(C(=O)Nc4ccc(C)cc4)c(N)c3cc2C1 (stereo unspecified),5.21 µM (active)
18,Cc1ccc(C(=O)c2cn(CC(=O)NCc3ccccc3Cl)c3nc(C)ccc3c2=O)cc1,inactive
19,CC(C)CC(=O)Nc1cc(-c2ccccc2F)nn1-c1ccccc1,inactive
20,COc1ccc(Cn2c(C(=O)O)c(CNCC(C)c3ccccc3)c3ccc(OC)cc32)cc1 (stereo unspecified),inactive
21,O=C(CCCn1c(=O)c2ccccc2n(Cc2cccc(Cl)c2)c1=O)NCCc1ccc(Cl)cc1,inactive
22,COc1ccc(C2=CC(c3ccc(F)cc3)n3ncc(C(=O)Nc4ccc(C)cc4)c3N2)cc1 (stereo unspecified),inactive
23,COc1ccc(NC(=O)c2c(NCc3ccc(C)o3)sc3c2CCC(C)C3)cc1 (stereo unspecified),inactive

row,Structure (SMILES),Potency
1,Fc1ccc(C2=NC(c3cccc(C(F)(F)F)c3)=Nc3ccccc3N2)cc1,inactive
2,O=C(Nc1ccc(F)c(Cl)c1)c1cc(S(=O)(=O)N2CCc3ccccc3C2)ccc1F,inactive
3,Cc1cc(C)c2c(=O)cc(CSCC(=O)Nc3nnc(C)s3)[nH]c2c1,inactive
4,COc1cccc(-c2ccc3c(N)c(C(=O)c4ccc(Cl)cc4)sc3n2)c1,10.4 µM (active)
5,Cc1cccc(CC(=O)Nc2ccc3nc(N4CCC(C)CC4)cc(C)c3c2)c1,inactive
6,C=CCc1ccc(OCc2ccc(C(=O)Nc3ccc(NC(C)=O)cc3)o2)c(OC)c1,inactive
7,CC(C)c1ccc(NC(=O)c2cc(S(=O)(=O)NCCc3ccccc3)ccc2F)cc1,inactive
8,COc1cccc(-n2c(SCc3cccc(C)c3)nc3c([nH]c4ccccc43)c2=O)c1,inactive
9,CCOc1ccc(NC(=O)Cn2ccn(-c3ccc(F)c(F)c3)c(=O)c2=O)cc1,inactive
10,Clc1ccc(-n2ncc3c(NC4CCCC4)ncnc32)cc1,inactive
11,COc1ccc(NC(=O)c2c(NCc3ccc(C)o3)sc3c2CCCCC3)c(OC)c1,inactive
12,CCOc1ccc(NC(=O)c2nc(S(=O)(=O)Cc3ccccc3F)ncc2Cl)cc1,3.69 µM (active)
13,Cc1ccccc1-c1nc(SCC(=O)N(C)c2ccccc2)c2c(=O)n(C)c(=O)n(C)c2n1,inactive
14,COc1ccccc1NC(=O)c1c(NCc2ccc(C)o2)sc2c1CCCCC2,inactive
15,COc1ccc(OC)c(NC(=O)c2c(NCc3ccc(C)o3)sc3c2CCC(C)C3)c1 (stereo unspecified),inactive
16,CCOc1ccc(NC(=O)Cn2c(=O)n(CCCCCC(=O)NCc3ccccc3)c(=O)c3sccc32)cc1,inactive
17,CS(=O)(=O)N(CC(=O)NCCc1ccccc1)c1cc(C(F)(F)F)ccc1Cl,8.26 µM (active)
18,CCOc1ccc(-n2c(-c3ccccc3)c(C)n3c4c(=O)n(C)c(=O)n(C)c4nc23)cc1,inactive
19,Nc1c(C(=O)Nc2ccccc2F)sc2nc3c(cc12)CCCCCC3,inactive
20,COC(=O)c1scc(-c2ccc(C)cc2)c1S(=O)(=O)Nc1cc(Cl)ccc1C,inactive
21,Cc1cc(C)c2c(=O)c3c(oc2c1)C(=O)N(Cc1ccc(F)cc1)C3c1cccc(O)c1 (stereo unspecified),inactive
22,CC(=O)c1ccc(C(=O)N(CCCN(C)C)c2nc3c(C)c(C)ccc3s2)cc1,14.7 µM (active)
23,Cc1ccc(CN(Cc2ccco2)C(=O)COc2c(C)cc(C)cc2C)cc1,inactive

row,Structure (SMILES),Potency
1,Cc1ccc(-n2ncc(C(=O)NCc3cccs3)c2C2CCN(C(=O)OC(C)(C)C)CC2)cc1C,inactive
2,COc1cccc(NC(=O)Nc2ccc3nc(N4CCN(C)CC4)cc(C)c3c2)c1,inactive
3,Cc1ccc(CN2C(=O)c3ccccc3Sc3ccc(C(=O)NCCCN4CCOCC4)cc32)cc1,16.5 µM (active)
4,CCc1ccc2c(c1)-c1ccccc1S(=O)(=O)N2CC(=O)N1CCC(C)CC1,inactive
5,Fc1ccc(Nc2nc(Nc3ccc(F)cc3)nc(N3CCOCC3)n2)cc1,0.521 µM (active)
6,Cc1cc(C)c(NC(=O)Cn2c(=O)n(CCC(=O)NCc3ccc4c(c3)OCO4)c(=O)c3ccccc32)c(C)c1,inactive
7,COc1ccc(OC)c(NC(=O)c2nc(S(=O)(=O)Cc3ccc(F)cc3)ncc2Cl)c1,2.33 µM (active)
8,O=C(Nc1ccc2oc(-c3ccc4ccccc4c3)nc2c1)c1cc(Br)ccc1Cl,16.5 µM (active)
9,Cc1ccc(S(=O)(=O)N2CCc3cc(C(=O)Nc4ccc(C(F)(F)F)cc4)ccc32)cc1,inactive
10,Cc1cccc(C)c1NC(=O)Cn1c(=O)n(CCC(=O)NCc2ccccc2Cl)c(=O)c2sccc21,inactive
11,CCOc1ccccc1NC(=O)CN1C(=O)C(=O)c2ccccc21,inactive
12,COc1ccc(NC(=O)Cn2c(=O)n(CCCC(=O)NCc3ccccc3OC)c(=O)c3ccccc32)cc1Cl,inactive
13,CC(C)c1cnc2c(c1SCC(=O)c1ccc(Cl)cc1)c(=O)n(C)c(=O)n2C,inactive
14,COc1ccccc1CNS(=O)(=O)c1ccc(-c2cnc(C3CC3)o2)cc1,inactive
15,COc1ccc(OC)c(NC(=O)c2c(NCc3ccc(C)o3)sc3c2CCCCC3)c1,inactive
16,Cc1cc(C)cc(NS(=O)(=O)c2ccc(-c3cc(C)no3)cc2)c1,inactive
17,Cc1ccc2occ(CC(=O)N(Cc3ccc(Cl)cc3)Cc3ccco3)c2c1,inactive
18,CCOC(=O)c1c(NC(=O)c2nc(S(C)(=O)=O)ncc2Cl)sc(C(C)=O)c1C,5.85 µM (active)
19,Cc1ccccc1C1CC(=O)Nc2ccc3ccccc3c21 (stereo unspecified),inactive
20,O=S(=O)(c1ccccc1)c1nc(-c2cccc(Cl)c2)oc1N1CCOCC1,9.27 µM (active)
21,CC1CCCCN1S(=O)(=O)c1cc2c(=O)nc3ccccn3c2cc1Cl (stereo unspecified),inactive
22,CCCS(=O)(=O)c1c(S(=O)(=O)CCC)c2cc(C(C)(C)C)ccn2c1C(=O)c1ccc(OC)c(OC)c1,0.147 µM (active)
23,CCOc1ccccc1CNC(=O)CCn1c(=O)c2cccn2c2ccc(F)cc21,inactive

row,Structure (SMILES),Potency
1,Cc1ccccc1NC(=O)Cn1c(=O)n(CCCCCC(=O)NCc2ccc3c(c2)OCO3)c(=O)c2sccc21,inactive
2,COc1ccc(-n2c(SCCC(C)C)nc3sc4c(c3c2=O)CC(C(C)C)OC4)cc1 (stereo unspecified),inactive
3,O=C(NCCc1ccc(F)cc1)C(=O)NCC(c1cccs1)S(=O)(=O)c1ccc(Cl)cc1 (stereo unspecified),inactive
4,O=C(Nc1ccc(Br)cc1)c1ccc(F)c(S(=O)(=O)N2CCc3ccccc32)c1,inactive
5,COc1ccc(CCN2C(=O)c3[nH]nc(-c4ccccc4O)c3C2c2ccccc2)cc1 (stereo unspecified),inactive
6,Cc1cc(C)cc(OCC(=O)NCC(c2ccc(Cl)cc2)N2CCCCC2)c1 (stereo unspecified),inactive
7,CCCOC(=O)c1cccc(NC(=O)c2c(-c3ccccc3Cl)noc2C)c1,inactive
8,Cc1ccc(NS(=O)(=O)c2cc(-c3cnc(C4CC4)o3)ccc2C)cc1Cl,inactive
9,CCC(C(=O)Nc1ccc(C)c(Cl)c1)n1c(=O)c(-c2ccccc2NC(C)=O)nc2ccccc21 (stereo unspecified),inactive
10,CC(=O)c1c(C)oc2ccc(N(C(=O)c3ccncc3)S(=O)(=O)c3ccc(F)cc3C)cc12,inactive
11,FC(F)(F)c1ccc(C2=Nc3ccccc3NC(c3cccs3)=N2)cc1,inactive
12,COc1ccccc1C(=O)OCc1cc(=O)n2nc(C3CC3)sc2n1,inactive
13,Cc1ccc(Cl)cc1N1CCN(C(=O)c2cnn(-c3ccc(Cl)cc3)c2C2CCNCC2)CC1,13.1 µM (active)
14,COc1ccc(C2c3c(-c4ccccc4O)n[nH]c3C(=O)N2CCc2ccccc2)cc1 (stereo unspecified),inactive
15,Cc1cc(Cl)ccc1NC(=O)C1CCCN1S(=O)(=O)c1ccc2c(c1)CCCC(=O)N2 (stereo unspecified),inactive
16,O=C(Nc1ccc(F)c(Cl)c1)c1cc(S(=O)(=O)N2CCCc3ccccc32)ccc1F,inactive
17,CC(C)Oc1ccccc1-c1nc(SCC(=O)c2ccc(F)cc2)n[nH]1,inactive
18,Cc1cccc(OCC(=O)Nc2ccccc2OCc2cc(=O)n3ccccc3n2)c1,inactive
19,CCC(C)S(=O)(=O)c1oc(-c2ccc(F)cc2)nc1S(=O)(=O)c1ccc(F)cc1 (stereo unspecified),1.04 µM (active)
20,COc1ccc(-n2ncc(C(=O)N3CCN(C4CCCCC4)CC3)c2C2CCN(C(=O)OC(C)(C)C)CC2)cc1,inactive
21,COc1ccc(N2CCN(Cc3nc(-c4ccc(C)cc4)no3)CC2)cc1,inactive
22,CCCCOC(=O)c1ccc(NC(=O)Cc2coc3ccc(C(C)C)cc23)cc1,inactive
